Data from PubChem BioAssay (NCI).
The panel holds about 83,000 compounds, 20% with a hit somewhere; the sample as a whole holds those more often.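 How to read the values: 0–100, growth inhibition (40 = 60% inhibited); 0, no net growth; -100 to 0, cell death (-40 = 40% of starting cells died; -100 = all dead).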 The source made the active and inactive calls. The calls were made as follows: active = growth percent below 10; inactive = the rest.

Columns and labels:
Experiment in all cases: NCI-60 one-dose screen, 48 h (100 = growth as untreated, 0 = no growth, -100 = all killed)
Settings in all cases: 10 µM unless noted
[1] = test system: HCT-15 colon
[2] = test system: HT29 colon
[3] = test system: SNB-75 CNS
[4] = test system: SNB-19 CNS
[5] = test system: U251 CNS
[6] = test system: SK-MEL-5 melanoma
[7] = test system: UACC-62 melanoma
[8] = test system: LOX IMVI melanoma
[9] = test system: SK-MEL-28 melanoma
[10] = test system: PC-3 prostate

Measured: growth

COc1ccc(Cn2nc(-c3cc(OC)c(OC)c(OC)c3)c3c2CCc2cnoc2-3)cc1OC
inactive: [1] 53.1% | [2] 22% | [3] 37.8% | [4] 65.4% | [5] 62.1% | [6] 38.7% | [7] 51.1% | [8] 47% | [9] 64.9%

O=C(CNCCO)Nc1ccc2ncnc(Nc3ccc(OCc4cccc(F)c4)c(Cl)c3)c2c1
inactive: [1] 87.9% | [2] 46.9% | [3] 88.2% | [4] 82% | [5] 69.9% | [6] 89% | [7] 104% | [8] 74.3% | [9] 91%

COc1cc(NCCCN(CC(C)C)CC(C)C)c2ncccc2c1
inactive: [1] 72.9% | [2] 82.7% | [3] 95.4% | [4] 99.9% | [5] 96.1% | [6] 97% | [7] 89% | [8] 85.3% | [9] 97%

CC(C)C1C2=C(NCCN1C(=O)Cc1ccccc1)C(C)(C)N(Cc1ccccc1)C2=O (centres undefined)
inactive: [1] 95.4% | [2] 109% | [3] 85.3% | [4] 96.8% | [5] 103% | [6] 104% | [7] 92.4% | [8] 101% | [9] 104%

COc1cc(C2CC(c3cccc(Nc4ccncc4)c3)=NN2c2ccccc2)cc(OC)c1OC (centres undefined)
inactive: [1] 28.2% | [3] 44.2% | [4] 68.1% | [10] 30.2% | [7] 96.2% | [8] 33.8%
active: [2] 1.04% | [6] -52.5%

Nc1nnc2cc(Cl)ccc2n1
inactive: [1] 94.2% | [2] 119% | [3] 91.6% | [4] 104% | [10] 77% | [6] 102% | [7] 93.1%

NC(=O)c1cccc(-n2ccc3cc(NC(=O)Nc4cc(C(F)(F)F)cc(C(F)(F)F)c4)ccc32)n1
inactive: [1] 37.1% | [2] 52.6% | [3] 41% | [4] 42% | [5] 36.7% | [6] 69% | [7] 52.9% | [8] 50.9% | [9] 69.3%

NC(=O)c1cccc(-c2cc(C(N)=O)ccc2Cl)c1
inactive: [1] 33.8% | [4] 41.6% | [5] 19.1% | [6] 14.9% | [7] 35.7% | [8] 42.1% | [9] 58.8%
active: [2] 8.86% | [3] -19.6%
